Results filed as inconclusive are left out. Calls of active or inactive are those of the source. How the source made its calls, unless noted: active means hit-call score of the fitted dose curve at least 0.9, where 1 is the maximum; inconclusive means response in the unintended direction; inactive means score below 0.9.
What was measured:
[1] = read-out: sulfotransferase 2A1 (SULT2A1), SULT2A1 (gene 6822); assay: LTEA_HepaRG_SULT2A1: Life Technologies and Expression Analysis (LTEA) Assay for sulfotransferase 2A1 (SULT2A1) using HepaRG (AID 2283531; active means hit-call score of the fitted dose curve at least 0.9, where 1 is the maximum; inactive means score below 0.9); settings: mRNA level, 48 h; actives raise or lower the signal
How it was run: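 Gene-expression endpoint in a human liver cell line: SULT2A1 mRNA change after 48 h chemical treatment, curves fitted in both directions relative to 0.5% DMSO vehicle. Concentrations spanned eight half-log steps from 100 uM.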

[2] = read-out: Transforming Growth Factor (TGFA), TGFA (gene 7039); assay: LTEA_HepaRG_TGFA: Life Technologies and Expression Analysis (LTEA) Assay for Transforming Growth Factor (TGFA) using HepaRG (AID 2283532; active means hit-call score of the fitted dose curve at least 0.9, where 1 is the maximum; inactive means score below 0.9); settings: mRNA level, 48 h; actives raise or lower the signal
How it was run: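 TGFA transcript quantified by qRT-PCR (Fluidigm arrays) against three housekeeping genes, after 48 hours chemical treatment of HepaRG cells. Top concentration 100 uM with half-log dilutions, 8 points, duplicates, 0.5% DMSO.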

TIMP1, TIMP1 (gene 7076) = assay: LTEA_HepaRG_TIMP1: Life Technologies and Expression Analysis (LTEA) Assay for TIMP1 using HepaRG (AID 2283534; active means hit-call score of the fitted dose curve at least 0.9, where 1 is the maximum; inactive means score below 0.9); settings: mRNA level, 48 h; actives raise or lower the signal
How it was run: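 TIMP1 induction or repression in HepaRG cells after 48 h chemical exposure (eight concentrations, highest 100 uM), assessed by normalized qRT-PCR with bidirectional fitting to DMSO controls.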

[3] = read-out: Tumor necrosis factor receptor 1 (TNFRSF1A), TNFRSF1A (gene 7132); assay: LTEA_HepaRG_TNFRSF1A: Life Technologies and Expression Analysis (LTEA) Assay for Tumor necrosis factor receptor 1 (TNFRSF1A) using HepaRG (AID 2283535; active means hit-call score of the fitted dose curve at least 0.9, where 1 is the maximum; inactive means score below 0.9); settings: mRNA level, 48 h; actives raise or lower the signal
How it was run: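 Assay uses 48 h chemical treatment of differentiated HepaRG monolayers, tested in duplicate at eight concentrations from 100 uM downward in 0.5% DMSO. mRNA is normalized to ACTB, GAPDH and POLR2A, with induction or suppression fitted relative to vehicle.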

[4] = read-out: Thyroid Hormone Responsive (THRSP), THRSP (gene 7069); assay: LTEA_HepaRG_THRSP: Life Technologies and Expression Analysis (LTEA) Assay for Thyroid Hormone Responsive (THRSP) using HepaRG (AID 2283536; active means hit-call score of the fitted dose curve at least 0.9, where 1 is the maximum; inactive means score below 0.9); settings: mRNA level, 48 h; actives raise or lower the signal
How it was run: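 THRSP transcript quantified by Fluidigm qRT-PCR against three housekeeping genes after 48 h chemical exposure of HepaRG cells in serum-free induction medium; eight-point half-log series, top 100 uM, 0.5% DMSO vehicle, duplicate wells.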

[5] = read-out: Cellular tumor antigen p53 (Homo sapiens) (UniProt P04637); assay: LTEA_HepaRG_TP53: Life Technologies and Expression Analysis (LTEA) Assay for Tumor Protein P53 (TP53) using HepaRG (AID 2283537; active means hit-call score of the fitted dose curve at least 0.9, where 1 is the maximum; inactive means score below 0.9); settings: mRNA level, 48 h; actives raise or lower the signal
How it was run: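 HepaRG, 48 h exposure, top 100 uM, half-log 8-point, 0.5% DMSO vehicle, duplicates. Read: TP53 mRNA by TaqMan qRT-PCR, normalised to ACTB/GAPDH/POLR2A; bidirectional fit vs DMSO.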

[6] = read-out: UDP glucuronosyltransferase (UGT1A1), UGT1A1 (gene 54658); assay: LTEA_HepaRG_UGT1A1: Life Technologies and Expression Analysis (LTEA) Assay for UDP glucuronosyltransferase (UGT1A1) using HepaRG (AID 2283538; active means hit-call score of the fitted dose curve at least 0.9, where 1 is the maximum; inactive means score below 0.9); settings: mRNA level, 48 h; actives raise or lower the signal
How it was run: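 mRNA induction or loss of UGT1A1, by TaqMan qRT-PCR, in duplicate HepaRG wells after 48 h exposure to half-log dilutions topping at 100 uM; DMSO (0.5%) served as baseline.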

[7] = read-out: UDP glucuronosyltransferase (UGT1A6), UGT1A6 (gene 54578); assay: LTEA_HepaRG_UGT1A6: Life Technologies and Expression Analysis (LTEA) Assay for UDP glucuronosyltransferase (UGT1A6) using HepaRG (AID 2283539; active means hit-call score of the fitted dose curve at least 0.9, where 1 is the maximum; inactive means score below 0.9); settings: mRNA level, 48 h; actives raise or lower the signal
How it was run: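 Measures mRNA change in HepaRG hepatic cells exposed 48 h to chemicals (eight-point, maximum 100 uM, 0.5% DMSO vehicle) in serum-free induction medium. Expression normalized to endogenous controls; DMSO served as negative control and baseline.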

[8] = read-out: X-box binding protein 1 (XBP1), XBP1 (gene 7494); assay: LTEA_HepaRG_XBP1: Life Technologies and Expression Analysis (LTEA) Assay for X-box binding protein 1 (XBP1) using HepaRG (AID 2283540; active means hit-call score of the fitted dose curve at least 0.9, where 1 is the maximum; inactive means score below 0.9); settings: mRNA level, 48 h; actives raise or lower the signal
How it was run: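 Eight concentrations (half-log, highest 100 uM, 0.5% DMSO) tested in duplicate on HepaRG cells over 48 h in serum-free induction medium; qRT-PCR of XBP1 normalised to ACTB, GAPDH, POLR2A.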

[9] = ATG_XTT_Cytotoxicity: Cytotoxicity Assessment in the Attagene TRANS-FACTORIAL HepG2 Assay (AID 2283584)
How it was run: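 24 h chemical exposure of reporter-transfected HepG2; XTT signal loss vs DMSO indicates cytotoxicity.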

[10] = biological target: Cellular tumor antigen p53 (Homo sapiens) (UniProt P04637); assay: TOX21_p53_BLA_p2_ratio: Tox21 HCT-116 p53 Agonism Beta-lactamase Assay, Ratio, Phase 2 (AID 2283592)
Sequence of Cellular tumor antigen p53 (Homo sapiens) (P04637 whole entry, looked up): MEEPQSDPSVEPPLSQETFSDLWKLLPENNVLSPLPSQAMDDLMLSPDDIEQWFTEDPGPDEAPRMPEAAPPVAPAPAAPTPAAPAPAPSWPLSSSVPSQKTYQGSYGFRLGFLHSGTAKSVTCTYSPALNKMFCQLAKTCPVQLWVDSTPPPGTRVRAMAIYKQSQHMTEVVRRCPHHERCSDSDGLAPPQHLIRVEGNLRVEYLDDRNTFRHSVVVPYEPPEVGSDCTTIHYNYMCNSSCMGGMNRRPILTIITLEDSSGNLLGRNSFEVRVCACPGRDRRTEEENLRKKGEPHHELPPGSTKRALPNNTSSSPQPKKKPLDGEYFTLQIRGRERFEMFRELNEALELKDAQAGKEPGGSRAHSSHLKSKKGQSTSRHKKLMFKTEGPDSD
How it was run: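 DMSO-normalized, positive-direction endpoint derived from the 460 nm/530 nm FRET ratio in HCT116 p53 beta-lactamase reporter cells exposed 16 h at 37C and loaded with CCF4-AM for 2 h.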

[11] = TOX21_p53_BLA_p3_viability: Viability Assessment in the Tox21 HCT-116 p53 Agonism Beta-lactamase Assay, Phase 3 (AID 2283593);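 further: cells exposed to compound for 16 h before reading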
How it was run: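 Cellular ATP was quantified by CellTiter-Glo luminescence, read after 30 min at room temperature. Beforehand, HCT116 cells (4000/well) received compound 5 h post-seeding, 217-fold diluted from DMSO, then incubated 16 h at 37C.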

[12] = biological target: Cellular tumor antigen p53 (Homo sapiens) (UniProt P04637); assay: TOX21_p53_BLA_p3_ratio: Tox21 HCT-116 p53 Agonism Beta-lactamase Assay, Ratio, Phase 3 (AID 2283596)
How it was run: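 Cells were seeded at 4000/well, rested 5 h at 37C, then dosed with DMSO compound solutions (217-fold dilution) for 16 h. CCF4-AM substrate was loaded for 2 h at room temperature, and the 460/530 nm emission ratio was fitted for gain of signal versus DMSO.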

[13] = TOX21_p53_BLA_p4_viability: Viability Assessment in the Tox21 HCT-116 p53 Agonism Beta-lactamase Assay, Phase 4 (AID 2283597);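 further: hits lower the luminescence signal meaning cytotoxicity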
How it was run: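 In this multiplexed secondary endpoint, HCT116 cells (4000 per well, compound at 5 h, 16 h treatment) received CellTiter-Glo after the beta-lactamase read. Luminescence after 30 min RT reflects ATP, and falling signal marks cytotoxicity.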

[14] = biological target: Cellular tumor antigen p53 (Homo sapiens) (UniProt P04637); assay: TOX21_p53_BLA_p5_ratio: Tox21 HCT-116 p53 Agonism Beta-lactamase Assay, Ratio, Phase 5 (AID 2283599)
How it was run: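 Beta-lactamase reporter ratio (blue 460 nm over green 530 nm, 405 nm excitation) after 2 h CCF4-AM loading, in HCT-116 cells exposed 16 h at 37 C to compounds pinned at 217-fold dilution. Increases relative to DMSO baseline scored.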

[15] = TOX21_p53_BLA_p5_viability: Viability Assessment in the Tox21 HCT-116 p53 Agonism Beta-lactamase Assay, Phase 5 (AID 2283600)
How it was run: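 Here cell health was gauged by ATP levels in wells holding 4000 cells, each treated 16 h with DMSO-delivered compounds at 217-fold dilution; reduced luminescence marked toxicity.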

[16] = biological target: Cellular tumor antigen p53 (Homo sapiens) (UniProt P04637); assay: TOX21_p53_BLA_p4_ratio: Tox21 HCT-116 p53 Agonism Beta-lactamase Assay, Ratio, Phase 4 (AID 2283601)
How it was run: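 Signal is the blue/green (460nm/530nm) ratio of cleaved versus uncleaved CCF4-AM substrate, read after 2 h substrate loading. Cells were HCT116 carrying the p53-responsive beta-lactamase reporter, dosed 16 h at 37C, 5% CO2; CellTiter-Glo measured in parallel.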

Measured: AC50

O=P(Oc1ccccc1)(Oc1ccccc1)Oc1ccccc1
active: TIMP1, TIMP1 (gene 7076) 73.1 µM | [5] 50 µM | [6] 3.1 µM
inactive: all other assays above

O=P1(N(CCCl)CCCl)NCCCO1 (stereo not given)
not listed: [9] | [11] | [13] | [15]
inactive: all other assays above

CCN(CC)c1ccccc1
not listed: [10]
inactive: all other assays above

Nc1ccc(Cl)cc1
active: [6] 36.5 µM
inactive: all other assays above

c1ccc2c(c1)Nc1ccccc1S2
active: [4] 32.5 µM | [6] 50 µM
inactive: all other assays above
